This is an account of results in ChEMBL document CHEMBL2218924, “A broad activity screen in support of a chemogenomic map for kinase signalling research and drug discovery” (Biochem J, 2013).

By residual activity is commonly meant the signal under treatment as a percentage of the control signal.

In assay [1] the target is T1, Muscle, skeletal receptor tyrosine-protein kinase (Homo sapiens) (UniProt O15146).
T1 sequence (whole entry): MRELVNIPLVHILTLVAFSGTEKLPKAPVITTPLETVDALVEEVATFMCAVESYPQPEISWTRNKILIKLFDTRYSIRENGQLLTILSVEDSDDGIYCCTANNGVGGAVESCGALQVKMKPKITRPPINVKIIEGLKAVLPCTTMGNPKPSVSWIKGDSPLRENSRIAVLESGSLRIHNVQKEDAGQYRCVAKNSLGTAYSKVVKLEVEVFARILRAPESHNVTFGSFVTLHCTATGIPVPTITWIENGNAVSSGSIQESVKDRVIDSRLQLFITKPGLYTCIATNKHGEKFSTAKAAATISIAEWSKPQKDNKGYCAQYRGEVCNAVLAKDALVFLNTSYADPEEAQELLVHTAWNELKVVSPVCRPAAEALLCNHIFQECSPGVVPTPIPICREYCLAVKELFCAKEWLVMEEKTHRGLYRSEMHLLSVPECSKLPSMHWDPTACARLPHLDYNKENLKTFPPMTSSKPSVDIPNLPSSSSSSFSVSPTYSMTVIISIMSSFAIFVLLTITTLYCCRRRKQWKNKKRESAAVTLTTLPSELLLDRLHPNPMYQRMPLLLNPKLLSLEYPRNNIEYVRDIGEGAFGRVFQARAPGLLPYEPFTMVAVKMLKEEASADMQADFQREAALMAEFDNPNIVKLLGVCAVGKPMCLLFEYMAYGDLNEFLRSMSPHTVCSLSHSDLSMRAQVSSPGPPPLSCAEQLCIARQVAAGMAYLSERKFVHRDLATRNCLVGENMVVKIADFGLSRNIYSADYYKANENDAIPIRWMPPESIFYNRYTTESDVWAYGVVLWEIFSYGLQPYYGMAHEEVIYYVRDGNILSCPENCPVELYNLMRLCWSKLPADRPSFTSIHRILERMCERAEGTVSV
Conditions: at 1 µM.

For assay [2], the target named is T1, Muscle, skeletal receptor tyrosine-protein kinase (Homo sapiens). Conditions: at 10 µM.
Assay [3] addresses T2, Serine/threonine-protein kinase Nek11 (Homo sapiens) (UniProt Q8NG66).
T2 sequence (whole entry): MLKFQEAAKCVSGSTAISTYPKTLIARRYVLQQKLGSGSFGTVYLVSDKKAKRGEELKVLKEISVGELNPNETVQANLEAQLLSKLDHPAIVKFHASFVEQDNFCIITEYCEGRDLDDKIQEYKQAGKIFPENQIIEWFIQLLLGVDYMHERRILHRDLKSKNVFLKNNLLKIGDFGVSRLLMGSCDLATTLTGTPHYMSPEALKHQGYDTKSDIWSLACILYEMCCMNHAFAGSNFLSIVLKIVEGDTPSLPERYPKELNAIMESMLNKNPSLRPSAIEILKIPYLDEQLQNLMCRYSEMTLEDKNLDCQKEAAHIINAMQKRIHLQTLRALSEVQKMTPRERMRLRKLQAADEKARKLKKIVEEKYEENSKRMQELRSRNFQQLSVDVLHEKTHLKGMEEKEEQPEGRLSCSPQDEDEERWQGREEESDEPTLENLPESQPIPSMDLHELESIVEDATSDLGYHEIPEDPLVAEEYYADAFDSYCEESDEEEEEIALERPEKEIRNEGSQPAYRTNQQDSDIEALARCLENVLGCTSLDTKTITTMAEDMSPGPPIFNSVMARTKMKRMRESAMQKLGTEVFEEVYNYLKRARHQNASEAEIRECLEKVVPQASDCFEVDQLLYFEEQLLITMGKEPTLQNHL
The following applies: at 1 µM.

In assay [4] the target is T2, Serine/threonine-protein kinase Nek11 (Homo sapiens). Conditions: at 10 µM.
The target of assay [5] is T3, Serine/threonine-protein kinase Nek2 (Homo sapiens) (UniProt P51955).
T3 sequence (whole entry): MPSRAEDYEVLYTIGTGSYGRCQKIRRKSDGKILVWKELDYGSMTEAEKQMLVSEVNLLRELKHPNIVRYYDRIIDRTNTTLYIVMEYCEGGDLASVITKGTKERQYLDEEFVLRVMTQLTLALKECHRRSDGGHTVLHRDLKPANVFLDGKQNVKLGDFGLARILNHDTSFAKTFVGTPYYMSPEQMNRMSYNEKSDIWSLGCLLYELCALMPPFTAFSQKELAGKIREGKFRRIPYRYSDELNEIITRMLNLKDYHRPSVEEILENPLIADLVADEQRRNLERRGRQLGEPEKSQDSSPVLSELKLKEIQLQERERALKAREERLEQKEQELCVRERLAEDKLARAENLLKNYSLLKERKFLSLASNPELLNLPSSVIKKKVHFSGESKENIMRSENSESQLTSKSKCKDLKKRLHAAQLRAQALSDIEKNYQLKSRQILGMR
Conditions: at 1 µM.

In assay [6] the target is T3, Serine/threonine-protein kinase Nek2 (Homo sapiens). Conditions: at 10 µM.
In assay [7] the target is T4, Serine/threonine-protein kinase Nek3 (Homo sapiens) (UniProt P51956).
T4 sequence (whole entry): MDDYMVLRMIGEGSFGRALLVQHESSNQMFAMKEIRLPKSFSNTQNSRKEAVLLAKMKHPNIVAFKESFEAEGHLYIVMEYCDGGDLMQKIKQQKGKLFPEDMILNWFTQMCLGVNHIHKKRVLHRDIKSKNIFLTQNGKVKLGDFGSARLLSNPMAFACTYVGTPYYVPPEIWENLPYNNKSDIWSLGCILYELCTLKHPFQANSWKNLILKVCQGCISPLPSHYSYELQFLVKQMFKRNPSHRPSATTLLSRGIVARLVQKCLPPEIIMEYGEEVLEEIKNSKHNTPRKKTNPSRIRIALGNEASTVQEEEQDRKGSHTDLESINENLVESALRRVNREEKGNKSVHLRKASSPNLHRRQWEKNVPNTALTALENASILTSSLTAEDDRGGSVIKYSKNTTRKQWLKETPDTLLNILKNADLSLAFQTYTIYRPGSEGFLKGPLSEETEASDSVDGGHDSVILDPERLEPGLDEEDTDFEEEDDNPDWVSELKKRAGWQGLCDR
The following applies: at 1 µM.

Assay [8] has as its target T4, Serine/threonine-protein kinase Nek3 (Homo sapiens). Conditions: at 10 µM.
In assay [9] the target is Serine/threonine-protein kinase tousled-like 2 (Homo sapiens) (UniProt Q86UE8). Conditions: at 1 µM.
Sequence of Serine/threonine-protein kinase tousled-like 2 (Homo sapiens) (Q86UE8 whole entry, looked up): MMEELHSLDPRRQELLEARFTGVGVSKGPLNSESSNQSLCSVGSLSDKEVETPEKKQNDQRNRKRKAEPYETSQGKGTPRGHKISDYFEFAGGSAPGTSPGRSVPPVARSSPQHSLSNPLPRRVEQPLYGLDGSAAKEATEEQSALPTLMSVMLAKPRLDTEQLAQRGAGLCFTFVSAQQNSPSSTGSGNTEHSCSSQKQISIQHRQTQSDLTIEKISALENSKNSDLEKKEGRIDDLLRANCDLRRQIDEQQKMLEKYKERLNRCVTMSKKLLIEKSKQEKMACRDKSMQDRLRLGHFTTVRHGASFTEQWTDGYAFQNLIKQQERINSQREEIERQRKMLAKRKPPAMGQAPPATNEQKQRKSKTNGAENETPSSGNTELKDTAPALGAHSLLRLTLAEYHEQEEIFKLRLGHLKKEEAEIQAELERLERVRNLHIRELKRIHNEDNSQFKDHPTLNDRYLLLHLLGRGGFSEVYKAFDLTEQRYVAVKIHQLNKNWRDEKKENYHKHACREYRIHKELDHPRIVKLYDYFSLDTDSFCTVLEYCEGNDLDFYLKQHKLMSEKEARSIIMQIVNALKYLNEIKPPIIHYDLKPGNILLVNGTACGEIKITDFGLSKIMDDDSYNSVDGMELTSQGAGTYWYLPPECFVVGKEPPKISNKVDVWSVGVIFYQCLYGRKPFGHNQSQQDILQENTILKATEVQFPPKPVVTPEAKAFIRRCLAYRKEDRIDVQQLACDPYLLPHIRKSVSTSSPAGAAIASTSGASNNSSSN
The target is the same in assay [10]. The following applies: at 10 µM.
For assay [11], the target named is T5, Testis-specific serine/threonine-protein kinase 1 (Homo sapiens) (UniProt Q9BXA7).
T5 sequence (whole entry): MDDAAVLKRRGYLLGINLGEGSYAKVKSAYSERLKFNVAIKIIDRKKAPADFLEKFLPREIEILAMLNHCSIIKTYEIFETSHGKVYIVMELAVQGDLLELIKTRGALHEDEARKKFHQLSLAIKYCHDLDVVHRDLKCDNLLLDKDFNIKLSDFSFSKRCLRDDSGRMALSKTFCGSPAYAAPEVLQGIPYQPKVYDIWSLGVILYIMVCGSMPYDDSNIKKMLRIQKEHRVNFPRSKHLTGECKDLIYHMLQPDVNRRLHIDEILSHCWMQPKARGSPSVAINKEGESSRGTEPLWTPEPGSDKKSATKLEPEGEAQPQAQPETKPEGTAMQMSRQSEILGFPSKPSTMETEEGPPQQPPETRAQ
Conditions: at 1 µM.

The target of assay [12] is T5, Testis-specific serine/threonine-protein kinase 1 (Homo sapiens). Conditions: at 10 µM.
The target in assay [13] is T6, Testis-specific serine/threonine-protein kinase 2 (Homo sapiens) (UniProt Q96PF2).
T6 sequence (whole entry): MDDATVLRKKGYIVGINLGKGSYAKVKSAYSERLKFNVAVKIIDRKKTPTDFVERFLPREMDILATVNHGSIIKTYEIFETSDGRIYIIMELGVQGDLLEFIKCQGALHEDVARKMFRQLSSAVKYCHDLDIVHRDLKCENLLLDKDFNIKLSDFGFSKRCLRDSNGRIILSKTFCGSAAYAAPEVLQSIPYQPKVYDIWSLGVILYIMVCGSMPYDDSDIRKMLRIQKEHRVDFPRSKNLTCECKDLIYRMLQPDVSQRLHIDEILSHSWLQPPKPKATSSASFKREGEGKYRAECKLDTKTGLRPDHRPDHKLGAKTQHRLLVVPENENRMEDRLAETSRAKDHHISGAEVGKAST
Conditions: at 10 µM.

For assay [14], the target named is T7, Tyrosine-protein kinase Tec (Homo sapiens) (UniProt P42680).
T7 sequence (whole entry): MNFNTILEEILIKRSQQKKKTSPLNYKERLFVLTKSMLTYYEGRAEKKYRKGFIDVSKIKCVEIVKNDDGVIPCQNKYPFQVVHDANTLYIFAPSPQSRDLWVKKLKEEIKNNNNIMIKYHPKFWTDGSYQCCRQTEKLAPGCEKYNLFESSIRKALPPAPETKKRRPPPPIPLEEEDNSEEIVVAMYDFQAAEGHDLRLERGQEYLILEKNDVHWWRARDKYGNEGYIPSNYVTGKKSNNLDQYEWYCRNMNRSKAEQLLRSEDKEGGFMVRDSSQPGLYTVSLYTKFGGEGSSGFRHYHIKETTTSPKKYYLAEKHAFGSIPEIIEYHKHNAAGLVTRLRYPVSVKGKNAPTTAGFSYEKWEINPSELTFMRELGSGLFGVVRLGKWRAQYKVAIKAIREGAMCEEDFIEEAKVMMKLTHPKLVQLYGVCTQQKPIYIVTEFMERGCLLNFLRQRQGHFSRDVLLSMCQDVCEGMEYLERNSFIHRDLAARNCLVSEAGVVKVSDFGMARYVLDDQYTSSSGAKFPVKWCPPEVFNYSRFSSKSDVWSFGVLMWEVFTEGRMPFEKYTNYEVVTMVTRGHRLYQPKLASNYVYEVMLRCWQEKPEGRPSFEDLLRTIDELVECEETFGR
The following applies: at 1 µM.

The target of assay [15] is T7, Tyrosine-protein kinase Tec (Homo sapiens). Conditions: at 10 µM.
The target of assay [16] is Angiopoietin-1 receptor (Homo sapiens) (UniProt Q02763). The following applies: at 1 µM.
Sequence of Angiopoietin-1 receptor (Homo sapiens) (Q02763 whole entry): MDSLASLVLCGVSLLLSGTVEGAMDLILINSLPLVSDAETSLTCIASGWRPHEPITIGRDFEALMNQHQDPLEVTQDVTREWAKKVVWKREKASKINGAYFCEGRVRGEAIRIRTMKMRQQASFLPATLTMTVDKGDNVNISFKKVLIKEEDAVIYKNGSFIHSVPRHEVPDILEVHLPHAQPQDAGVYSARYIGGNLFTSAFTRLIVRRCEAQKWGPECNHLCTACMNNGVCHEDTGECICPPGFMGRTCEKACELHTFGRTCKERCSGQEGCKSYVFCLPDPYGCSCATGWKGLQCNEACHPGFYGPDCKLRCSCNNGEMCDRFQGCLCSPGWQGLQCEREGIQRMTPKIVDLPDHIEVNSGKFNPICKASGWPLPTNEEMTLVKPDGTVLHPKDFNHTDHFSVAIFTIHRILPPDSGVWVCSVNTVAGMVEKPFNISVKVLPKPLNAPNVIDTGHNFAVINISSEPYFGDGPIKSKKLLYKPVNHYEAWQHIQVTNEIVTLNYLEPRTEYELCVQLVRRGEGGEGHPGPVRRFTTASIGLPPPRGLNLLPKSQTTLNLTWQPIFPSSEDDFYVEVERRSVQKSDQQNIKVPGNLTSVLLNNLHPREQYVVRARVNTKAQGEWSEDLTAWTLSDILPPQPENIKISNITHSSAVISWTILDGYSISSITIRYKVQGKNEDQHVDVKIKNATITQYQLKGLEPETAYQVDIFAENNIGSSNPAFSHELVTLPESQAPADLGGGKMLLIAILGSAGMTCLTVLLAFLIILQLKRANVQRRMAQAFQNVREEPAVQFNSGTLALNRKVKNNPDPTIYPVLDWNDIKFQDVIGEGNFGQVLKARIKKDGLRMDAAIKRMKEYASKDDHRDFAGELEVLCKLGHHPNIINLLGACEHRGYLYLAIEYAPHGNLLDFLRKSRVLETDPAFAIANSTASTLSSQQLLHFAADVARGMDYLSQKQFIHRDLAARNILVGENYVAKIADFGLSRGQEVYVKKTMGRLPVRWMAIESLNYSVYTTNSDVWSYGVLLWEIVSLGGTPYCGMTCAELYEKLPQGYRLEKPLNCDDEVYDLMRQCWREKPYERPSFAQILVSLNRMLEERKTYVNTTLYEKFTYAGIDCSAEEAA
Assay [17] has the same target. The following applies: at 10 µM.
Assay [18] deals with High affinity nerve growth factor receptor (Homo sapiens) (UniProt P04629). The following applies: at 1 µM.
Sequence of High affinity nerve growth factor receptor (Homo sapiens) (P04629 33-796 limits assumed): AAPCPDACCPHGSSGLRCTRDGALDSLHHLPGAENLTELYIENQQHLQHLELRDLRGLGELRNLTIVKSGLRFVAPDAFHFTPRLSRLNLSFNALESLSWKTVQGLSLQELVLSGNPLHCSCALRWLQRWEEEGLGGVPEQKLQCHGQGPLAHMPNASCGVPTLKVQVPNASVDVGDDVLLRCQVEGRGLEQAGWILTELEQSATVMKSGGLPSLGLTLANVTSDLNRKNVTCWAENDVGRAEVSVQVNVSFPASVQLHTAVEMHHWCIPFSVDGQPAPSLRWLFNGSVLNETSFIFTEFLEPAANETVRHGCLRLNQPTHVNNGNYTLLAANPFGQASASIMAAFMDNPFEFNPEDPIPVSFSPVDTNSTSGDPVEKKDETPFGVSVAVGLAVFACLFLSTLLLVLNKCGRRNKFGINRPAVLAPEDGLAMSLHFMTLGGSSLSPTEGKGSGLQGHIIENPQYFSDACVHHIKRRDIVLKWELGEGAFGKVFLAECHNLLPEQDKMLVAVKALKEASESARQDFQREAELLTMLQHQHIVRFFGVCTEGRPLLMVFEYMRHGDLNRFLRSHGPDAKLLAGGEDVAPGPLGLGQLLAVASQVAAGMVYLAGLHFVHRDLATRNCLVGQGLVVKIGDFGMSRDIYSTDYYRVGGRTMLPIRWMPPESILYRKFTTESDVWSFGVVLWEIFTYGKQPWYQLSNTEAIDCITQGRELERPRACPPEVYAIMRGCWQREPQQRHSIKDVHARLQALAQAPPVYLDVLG
For assay [19] the target is unchanged. Conditions: at 10 µM.
The target of assay [20] is BDNF/NT-3 growth factors receptor (Homo sapiens) (UniProt Q16620). The following applies: at 1 µM.
Sequence of BDNF/NT-3 growth factors receptor (Homo sapiens) (Q16620 32-822 limits assumed): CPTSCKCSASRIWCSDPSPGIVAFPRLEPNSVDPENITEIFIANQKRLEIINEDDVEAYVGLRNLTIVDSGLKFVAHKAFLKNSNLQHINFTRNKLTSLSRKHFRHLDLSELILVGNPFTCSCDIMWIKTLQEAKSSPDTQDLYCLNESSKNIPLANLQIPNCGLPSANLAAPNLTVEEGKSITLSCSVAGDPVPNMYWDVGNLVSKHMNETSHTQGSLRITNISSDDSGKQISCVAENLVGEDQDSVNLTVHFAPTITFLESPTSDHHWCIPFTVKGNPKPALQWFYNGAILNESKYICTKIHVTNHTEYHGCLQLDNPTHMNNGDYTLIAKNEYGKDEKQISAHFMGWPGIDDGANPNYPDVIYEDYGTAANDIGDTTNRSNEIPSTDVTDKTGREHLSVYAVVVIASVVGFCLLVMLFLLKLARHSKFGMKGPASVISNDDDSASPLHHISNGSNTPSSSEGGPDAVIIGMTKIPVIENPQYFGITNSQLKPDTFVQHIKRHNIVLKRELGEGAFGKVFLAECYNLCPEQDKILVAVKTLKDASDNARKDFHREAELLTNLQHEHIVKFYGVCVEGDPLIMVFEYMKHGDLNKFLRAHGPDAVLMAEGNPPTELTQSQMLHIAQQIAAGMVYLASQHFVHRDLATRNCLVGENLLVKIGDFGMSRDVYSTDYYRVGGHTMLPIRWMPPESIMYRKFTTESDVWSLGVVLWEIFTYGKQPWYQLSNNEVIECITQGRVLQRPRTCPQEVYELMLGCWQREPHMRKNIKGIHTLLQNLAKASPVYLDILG

The structures appear in SMILES notation.

In the case of `Oc1c2ccccc2c2c3c(cccc13)N=N2`, the residual activity in assay [1] amounted to 60%; in assay [2], 24%; in assay [3], 50%; in [4], 47%; in assay [5], 86%; in [6], 81%. For the same molecule, the residual activity in assay [7] worked out at 70%; in [8], 79%; in assay [9], 71%; in assay [10], 38%; in assay [11] it was 75%; in assay [12] it was 49%. The residual activity amounted to 86% in [13]; 89% in assay [14]; 57% in [15]; 95% in assay [16]; 63% in assay [17]; 10% in assay [18]. For the same molecule, the residual activity in assay [19] is -1%; in [20], 32%.

As for `O=Nc1c(-c2c(O)[nH]c3ccccc23)[nH]c2ccccc12`, the residual activity worked out at 58% in [1]; 5% in assay [2]; 70% in assay [3]; 18% in [4]; 93% in assay [5]; 83% in assay [6]. Besides, the residual activity in assay [7] came to 86%; in assay [8] it was 94%; in [9] it was 60%; in assay [10], 14%; in [11], 78%; in assay [12], 53%. For the same molecule, the residual activity came to 78% in assay [13]; 64% in assay [14]; 22% in assay [15]; 103% in [16]; 41% in [17]; 0% in assay [18]. The residual activity in [19] and in assay [20] was 0% throughout.

For `COc1cc2ncnc(N3CCN(C(=O)Nc4ccc(Oc5ccccc5)cc4)CC3)c2cc1OC`, the residual activity in assay [1] turned out to be 71%; in assay [2] it was 49%; in assay [3], 110%; in [4] it was 115%; in assay [5], 81%; in [6], 82%. Moreover, the residual activity in [7] came to 110%; in assay [8] it was 87%; in assay [9], 88%; in [10] it was 88%; in assay [11], 88%; in assay [12] it was 76%. Besides, the residual activity was found to be 117% in assay [13]; 83% in assay [14]; 98% in assay [15]; 69% in assay [16]; 69% in assay [17]; 71% in [18]. Further, the residual activity in [19] worked out at 30%; in assay [20], 39%.
